Drawing on PubChem BioAssay (NCI), this text covers growth for 14 compounds.

Test systems include T-47D breast; BT-549 breast; MDA-MB-435 melanoma; SW-620 colon; MCF7 breast; HCT-116 colon; HCC-2998 colon; KM12 colon.
What all share (assay): NCI-60 one-dose screen, 48 h (100 = growth as untreated, 0 = no growth, -100 = all killed)
What all share (conditions): 10 µM unless noted

About 83,000 compounds went through this panel and 20% of them were active in at least one assay; those are over-represented in the sample as a whole.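 Results are percent growth after 48 hours of single-concentration exposure. 100 means growth as in untreated cells, lower positive values show inhibition; negative values down to -100 show cell death.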 Values without a mark were called inactive. The source made the active and inactive calls. How the source made its calls: active means growth percent below 10; inactive means the rest.

Turning to `O=C(Nc1ccccc1)Nc1cccc(Oc2nnc(Cl)c3ccccc23)c1`, the growth in the assay with T-47D breast was -18% (active); with BT-549 breast, 47.7%; in the assay with MDA-MB-435 melanoma it was 48.6%; with SW-620 colon, 73.4%; in the assay on MCF7 breast it was -4.15% (active); in the assay with HCT-116 colon, 10.6%. The growth is 52.8% with HCC-2998 colon and 43.6% in the assay with KM12 colon.

Turning to `c1cc2ccc3cc2cc1CNCCOCCNCc1ccc2ccc(cc2c1)CNCCOCCNC3`, the growth with T-47D breast is -23.8% (active); in the assay with BT-549 breast it was 99.6%; in the assay with MDA-MB-435 melanoma it was -90.2% (active); in the assay on SW-620 colon, 2.45% (active); with MCF7 breast it was -17.1% (active); in the assay with HCT-116 colon, -4.41% (active). Moreover, the figures for the growth with HCC-2998 colon and with KM12 colon were -57.4% (active) and -39% (active), respectively.

In the case of `COc1ccc(-c2nc(SCCC(C)C)nc(N/N=C\c3cccc([N+](=O)[O-])c3)c2C#N)cc1`, the growth is 27.5% in the assay with T-47D breast; 63.2% with BT-549 breast; 56.3% in the assay with MDA-MB-435 melanoma; 15.5% in the assay with SW-620 colon; 35.6% in the assay on MCF7 breast; 23.5% with HCT-116 colon. Besides, the growth is 52% in the assay on HCC-2998 colon and 27.1% in the assay on KM12 colon.

Turning to `CCCCCCCCCCCCCCCCCCOc1ccccc1CC(=O)OCCC[N+](C)(C)C`, the growth in the assay with T-47D breast was 72.3%; in the assay with BT-549 breast it was 102%; in the assay with MDA-MB-435 melanoma, 58.3%; in the assay with SW-620 colon, 40%; with MCF7 breast it was 46.5%; in the assay on HCT-116 colon, 64%. For the same compound, the figures for the growth in the assay on HCC-2998 colon and in the assay on KM12 colon were 37.2% and 76.1%, respectively.

Regarding `N#CC1=C(c2ccc(Br)cc2)NC(SCC(=O)c2ccc(Br)cc2)NC1=O` (configuration not stated), the growth in the assay with T-47D breast was 92.8%; in the assay on BT-549 breast it was 99.1%; in the assay on MDA-MB-435 melanoma it was 103%; in the assay on SW-620 colon, 101%; in the assay with MCF7 breast, 101%; in the assay on HCT-116 colon, 96.5%. Further, the growth in the assay with HCC-2998 colon is 106%; with KM12 colon, 101%.

In the case of `C=C1C(=O)O[C@H]2[C@H]1CC/C(COC(=O)C(=O)c1c[nH]c3ccc(OC)cc13)=C\CC[C@@]1(C)O[C@@H]21`, the growth with T-47D breast is -54.5% (active); with BT-549 breast, -63.7% (active); with MDA-MB-435 melanoma, -85.3% (active); in the assay on SW-620 colon it was -61.4% (active); in the assay with MCF7 breast it was -30.1% (active); with HCT-116 colon, -97.3% (active). Moreover, the results for the growth with HCC-2998 colon and in the assay on KM12 colon were -81.9% (active) and -71.2% (active), respectively.

Take `COc1cc(-c2n/c(=C\c3c(O)[nH]c4ccc(Cl)cc34)cc3c2=Nc2ccccc2-3)cc(OC)c1OC`: the growth is 32.7% with T-47D breast; 101% with BT-549 breast; 16.6% in the assay on MDA-MB-435 melanoma; -29.5% (active) in the assay on SW-620 colon; 0.83% (active) in the assay with MCF7 breast; -73.5% (active) with HCT-116 colon. Further, the growth with HCC-2998 colon was 44.6%; with KM12 colon, 2.53% (active).

Regarding `Cc1ccc(-c2cc(-c3cccnc3)[nH]c(=O)c2C#N)cc1`, the growth is 95.6% with T-47D breast; 111% in the assay with BT-549 breast; 103% in the assay on MDA-MB-435 melanoma; 102% in the assay with SW-620 colon; 94.7% with MCF7 breast; 115% in the assay on HCT-116 colon. The growth in the assay on HCC-2998 colon is 102%; with KM12 colon, 101%.

For `O=[N+]([O-])c1ccc(-c2cc(-c3ccc(Nc4nc(Nc5ccc(Cl)cc5)nc(Nc5ccc(Cl)cc5)n4)cc3)no2)cc1`, the growth in the assay with T-47D breast is 97.2%; with BT-549 breast, 103%; with MDA-MB-435 melanoma it was 103%; with SW-620 colon it was 96.6%; with MCF7 breast, 83.1%; in the assay on HCT-116 colon, 83.7%. Further, the growth is 78.2% with HCC-2998 colon and 105% with KM12 colon.

For `N#C/C(=C/C=C/c1cccc(Cl)c1)S(=O)c1ccccc1` (configuration not stated), the growth with T-47D breast was -47.2% (active); with BT-549 breast, -69.3% (active); in the assay with MDA-MB-435 melanoma, -35.4% (active); with SW-620 colon it was -58.9% (active); in the assay with MCF7 breast it was -52.5% (active); with HCT-116 colon it was -86.3% (active). Further, the results for the growth with HCC-2998 colon and with KM12 colon were -88.7% (active) and -47.7% (active), respectively.

As to `COc1cc2nc(Cl)nc(Nc3ccc(S(=O)(=O)Nc4nccs4)cc3)c2cc1OC`, the growth was 94.3% with T-47D breast; 95.1% in the assay with BT-549 breast; 106% with MDA-MB-435 melanoma; 105% with SW-620 colon; 103% in the assay on MCF7 breast; 95% with HCT-116 colon. The results for the growth with HCC-2998 colon and in the assay on KM12 colon were 72.9% and 112%, respectively.

For the compound `Cc1ccc2[nH]c(=O)c3c(c2c1)OC(N)=C(C#N)C31c2cc(Br)ccc2-c2ccc(Br)cc21`, the growth is 39.4% in the assay on T-47D breast; 82.5% in the assay on BT-549 breast; 59.7% with MDA-MB-435 melanoma; 40% in the assay on SW-620 colon; 34% in the assay on MCF7 breast; 67.8% with HCT-116 colon. Moreover, the growth was 70.5% in the assay with HCC-2998 colon and 52.4% in the assay with KM12 colon.

Regarding `Cc1ccc(Cl)c(NS(=O)(=O)c2ccc(-c3cnc(C4CC4)o3)cc2)c1`, the growth with T-47D breast is 45%; in the assay on BT-549 breast, 34.5%; in the assay on MDA-MB-435 melanoma, -59.6% (active); in the assay on SW-620 colon it was 18.6%; with MCF7 breast, 12.4%; with HCT-116 colon it was 13.8%. The growth in the assay on HCC-2998 colon was 26.8%; with KM12 colon, 16.5%.

As for `CCCCn1c(=O)c2c(nc3n2CCCN3CCc2ccc(OCC(=O)NCCN(CC)CC)cc2)n(CCCC)c1=O`, the growth was 53.6% with T-47D breast; 67% in the assay on BT-549 breast; 63.6% in the assay with MDA-MB-435 melanoma; 79.2% in the assay on SW-620 colon; 36.6% in the assay on MCF7 breast; 36.4% in the assay on HCT-116 colon. Further, the growth is 56.8% with HCC-2998 colon and 77.5% with KM12 colon.
